Assay results from PubChem BioAssay.

Assay: probe aCHRDL2 binding to arrayed compounds – biochemical, biotinylated probe, 635/667 nm fluorescence, primary screen (AID 1100)
Settings: small-molecule microarray, higher = more signal

SMILES | composite z-score
CCOC(=O)C[C@H]1[C@H](OC(=O)c2ccccc2-c2ccccc2)[C@@H](NC(=O)c2ccccc2)c2cc(OCCCO)ccc2N1C(=O)Cc1ccc(OC)cc1 | 0.0247
C=CCC(OC(C)=O)[C@@H]1[C@@H](N(Cc2ccc(-c3cccc(C(F)(F)F)c3)o2)C(=O)c2cccc3ccccc23)c2cc(OCCCO)ccc2N1C(=O)c1ccc(-c2ccccc2)cc1 (stereo partly specified) | -0.0042
C[C@H]1ON(c2ccccc2)[C@@H](c2ccccc2)[C@@H]1C(=O)N1C(=O)OC[C@@H]1c1ccccc1 | -0.351
COCCOC(=O)N1C(=O)[C@@]2(c3cc(C#CCNC(N)=O)ccc31)[C@H](C(N)=O)[C@H]1C(=O)O[C@H](c3ccccc3)[C@H](c3ccccc3)N1[C@@H]2c1ccc(OCCO)cc1 | 0.721
CCCC=C(CCC)[C@@H](NS(=O)(=O)c1cccc2cccnc12)c1ccc(C(=O)OC)cc1 | 1.46
CCOC(=O)C1=CC[C@@H](c2ccccc2)N(S(=O)(=O)c2ccc(C)cc2)[C@H]1C=C(C)C | 0.688
C#CCNS(=O)(=O)N(C)C | -0.55
O=C1O[C@H](c2ccccc2)[C@H](c2ccccc2)N2[C@H]1[C@@H](C(=O)N1CCN(c3ncccn3)CC1)[C@]1(C(=O)Nc3ccc(C#CCCO)cc31)[C@H]2c1ccc(OCCO)cc1 | 0.536
COCCOC(=O)N1C(=O)[C@@]2(c3cc(C#CC4(O)CCCCCC4)ccc31)[C@H](C(=O)N1CCN(c3ncccn3)CC1)[C@H]1C(=O)O[C@H](c3ccccc3)[C@H](c3ccccc3)N1[C@@H]2c1ccc(O)cc1 | 0.227
Cc1cc(C)c(C(O)C2C=CC3C(=O)N(c4ccccc4)C(=O)C3N2Nc2ccc([N+](=O)[O-])cc2)c(C)c1 (stereo unspecified) | 0.911
Cc1ccc(S[C@]2(C(=O)O)CC(=O)N(C3CCCCC3)[C@@H]2c2ccc(CO)cc2)cc1 | 0.571
CCOc1cc(C(O)C2C=CC3C(=O)NC(=O)C3N2Nc2ccccn2)ccc1O (stereo unspecified) | -0.0156
CC(=O)NCCCC[C@@H]1NC(=O)[C@@H]2C[C@H](C(=O)NCCCC[N+](C)(C)C)[C@H](c3cccc(OCCO)c3)N2C1=O | 0.275
COc1ccc([Si](C)(C)[C@@H]2[C@@H](CC(=O)N(CCO)Cc3ccccc3)O[C@]3(C(=O)N(Cc4ccc(N5CCOC5=O)cc4)c4ccccc43)[C@H]2C)cc1 | 0.0947
COC(=O)[C@]1(Cc2ccccc2CN=[N+]=[N-])N=C(c2ccc(OCCCO)cc2)O[C@@H]1c1ccccc1CN=[N+]=[N-] | 0.835
CN(C)C(=O)[C@]1(Cc2ccccc2N=[N+]=[N-])N=C(c2ccc(OCCCO)cc2)O[C@@H]1c1ccccc1CN=[N+]=[N-] | 0.279
CC(C)(C)OC(=O)CC[C@@]1(C(=O)N2CCCCC2)N=C(c2ccc(OCCCO)cc2)O[C@@H]1c1ccccc1CN=[N+]=[N-] | 0.881
CCN(CC)c1ccc(N2CC=CC34O[C@@H]5/C=C\CCCOC(=O)C5[C@H]3C(=O)N(CCCCCO)[C@@H]4C2=O)cc1 (stereo partly specified) | 0.397
[N-]=[N+]=Nc1ccccc1C[C@]1(C(=O)NCCN2CCOCC2)N=C(c2ccc(OCCCO)cc2)O[C@H]1c1ccccc1N=[N+]=[N-] | 1.07
COC(=O)[C@]1(Cc2ccccc2CN=[N+]=[N-])N=C(c2ccc(OCCCO)cc2)O[C@@H]1c1ccccc1 | 0.987
COCCOC(=O)N1C(=O)[C@@]2(c3cc(C#Cc4ccc(OC)cc4)ccc31)[C@H](C(=O)N1CCc3cc(OC)c(OC)cc3C1)[C@H]1C(=O)O[C@H](c3ccccc3)[C@H](c3ccccc3)N1[C@@H]2c1ccc(O)cc1 | -0.107
COCCOC(=O)N1C(=O)[C@@]2(c3cc(C#CCCO)ccc31)[C@H](C(=O)NC[C@H](O)c1ccccc1)[C@H]1C(=O)O[C@H](c3ccccc3)[C@H](c3ccccc3)N1[C@@H]2c1ccccc1OCCO | 0.426
COc1ccccc1CN1C(=O)c2ccccc2[C@@H](C(=O)NCC(C)C)[C@@H]1c1ccc(CO)cc1 | 0.705
C=CCN1C(=O)[C@@]2(O[C@@H](CCn3cc([C@H](O)c4ccccc4)nn3)[C@H]([Si](C)(C)c3ccc(OC)cc3)[C@H]2C)c2cc(NC(=O)c3ccc(OC)cc3)ccc21 | 0.143
O=C(O)[C@]1(CCS(=O)(=O)c2ccccc2)N=C(c2ccc(OCCCO)cc2)O[C@@H]1c1ccccc1 | 1.04
CN(C)CCCN1C(=O)[C@@]2(Cc3ccccc31)c1ccccc1C(=O)N(Cc1ccccc1)[C@H]2c1ccc(CO)cc1 | 0.113
